The values that follow come from PubChem BioAssay AID2551 (National Center for Advancing Translational Sciences (NCATS), 2010).

Screen size: about 310,000 compounds; about 17,000 (5.5%) were called active. Not shown: some 11% with an inconclusive outcome. Shown is part of a subset that was picked to be rich in actives. Entries that show only a call come without a potency. Values without a mark were called inactive. Calls follow the shape of the dose curve; as a rule, active = well fitted inhibition curve with a large enough effect; inconclusive = small, poorly fitted or top-dose-only effect, or effect the other way; inactive = no such curve, though single readings can be large or run the other way.
Potency is read from the fitted curve at half-maximal effect.

Chain of Nuclear receptor ROR-gamma (Mus musculus) (P51450 whole entry, looked up, the tested form may be a part): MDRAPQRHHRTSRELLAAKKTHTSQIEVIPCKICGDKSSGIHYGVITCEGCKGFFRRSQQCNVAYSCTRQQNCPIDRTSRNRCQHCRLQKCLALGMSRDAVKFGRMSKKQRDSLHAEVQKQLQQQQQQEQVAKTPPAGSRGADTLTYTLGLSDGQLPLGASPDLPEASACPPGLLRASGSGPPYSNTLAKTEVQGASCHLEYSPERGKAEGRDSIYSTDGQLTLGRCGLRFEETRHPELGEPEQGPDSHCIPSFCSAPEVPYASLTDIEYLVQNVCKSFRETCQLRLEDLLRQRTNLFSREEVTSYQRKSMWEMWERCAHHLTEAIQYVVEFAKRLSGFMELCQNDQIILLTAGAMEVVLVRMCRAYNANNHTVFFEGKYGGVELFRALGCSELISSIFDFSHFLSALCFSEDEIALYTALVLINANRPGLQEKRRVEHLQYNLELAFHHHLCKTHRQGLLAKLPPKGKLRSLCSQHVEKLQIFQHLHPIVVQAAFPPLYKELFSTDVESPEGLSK

For this assay, the target named is Nuclear receptor ROR-gamma (Mus musculus) (UniProt P51450). Description: qHTS for inhibitors of ROR gamma transcriptional activity. Also: nearly all actives have a fitted effect of over 60% in size. To be noted: Drosophila S2 Gal4-RORgamma UAS-luciferase reporter, 20 h; series mostly up to 53.6 µM. The gist of the method:
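Stable Schneider cell line, Gal4 DNA-binding domain fused to ROR gamma, UAS-luciferase. Cmpd 1 hr RT → CuSO4 700 uM final → 20 hr RT → luciferase reagent 10 min → luminescence.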
Background: In qHTS, concentration-response curves come from the screen itself.
Take `O=C(NCc1ccco1)/C(=C/c1ccco1)NC(=O)c1ccccc1`: the Potency entry is “inactive”.

`COc1ccc(NC(=O)C2CCN(S(=O)(=O)c3ccc4[nH]c(=O)oc4c3)CC2)c(OC)c1`: the Potency result was “inactive”.

Consider `COc1ccccc1/C=C/C=N/NC(=O)CN1CCN(Cc2ccccc2)CC1`, for which the Potency result is “inactive”.

Take `C/C(=N\c1nc2ccccc2n1C)c1cc(Cl)ccc1O`: the Potency entry was “inactive”.

Consider `O=C(c1ccco1)N(Cc1nc2ccccc2c(=O)[nH]1)C1CCCC1`, for which the Potency was 1.58 µM (active).

As for `CN(C)c1cccc(C(=O)N2CCC(n3nccc3NC(=O)C3CCOC3)CC2)c1` (configuration not stated), the Potency result is “inactive”.

For `Cc1ccc(C(=O)CSc2ccccc2C(=O)O)cc1`, the Potency is 10 µM (active).

`CCOc1ccccc1/C=N/NC(=O)CNC(=O)COc1ccccc1`: the Potency entry is “inactive”.

Regarding `COc1ccc(C(=O)NNS(=O)(=O)c2ccc(C)cc2)cc1`, the Potency result is “inactive”.

Take `CCOC(=O)c1ccc2[nH]c3c(c2c1)CCCC3NC=O` (configuration not stated): the Potency result was “inactive”.

For `COC(=O)C1=C(O)/C(=C/c2ccc(OCC(=O)Nc3ccccc3)cc2)N=C1C`, the Potency result was “inactive”.

For the compound `Cc1cccc(NC(=O)Nc2ccc(OCc3ccccc3)cc2)n1`, the Potency entry is “inactive”.

Take `COCCCNc1nc2c(-c3cccc(C)c3)nnn2c2ccc(Cl)cc12`: the Potency result was “inactive”.

`O=C1OC2(CCCCC2)CC2=C1C1O[C@](c3ccsc3)(Cc3ccccc31)O2`: the activity change, negative = inhibition is -3.37% [at 10 µM].

On to `CCCCNC(=O)C1CCC(=O)N1CCc1ccccc1` (configuration not stated), for which the Potency result is “inactive”.

Regarding `CC(C)CCN1NC2(CCC(C)CC2)NC1=S` (configuration not stated), the Potency was 7.08 µM (active).

For the compound `CC(C)(COC(=O)Nc1ccccc1)COC(=O)Nc1ccccc1`, the Potency entry is “inactive”.

As for `Oc1ccc(N=Nc2nccs2)c(O)c1`, the Potency is 7.08 µM (active).

With `COc1ccc(CCNC(=O)c2ccccc2OCc2ccccc2)cc1`, the Potency result is “inactive”.

Regarding `Cc1ccc(N(Cc2ccccc2O)C(=O)c2ccccc2F)cc1`, the Potency result is “inactive”.

Consider `Cc1c(Cl)cccc1NC(=S)NCc1ccc2c(c1)OCO2`, for which the Potency is 7.08 µM (active).

In the case of `CC(C)C[C@H]1CN=C(Nc2ccccc2)N1CC1CCCCC1`, the Potency entry was “inactive”.

As to `CCn1ccnc1CN1CCCC(C(=O)c2ccc3c4c(cccc24)CC3)C1` (configuration not stated), the Potency is 1.26 µM (active).

Turning to `O=[N+]([O-])c1cc([N+](=O)[O-])c(Oc2cc(F)cc(F)c2F)cc1NN1CCCCC1`, the Potency entry is “inactive”.

For `CCOc1ccc(N(CC(=O)Nc2cccc(OC)c2)S(C)(=O)=O)cc1`, the Potency entry is “inactive”.

In the case of `O=C(N/N=C/c1cccnc1)c1ccc(NC(=O)c2ccc(F)cc2)cc1`, the Potency result was “inactive”.

Consider `COc1cccc(C(O)c2nc3ccccc3n2C)c1` (configuration not stated), for which the Potency entry was “inactive”.

For `CCCc1nc(SCC(=O)Nc2ccc(S(=O)(=O)N(C)C)cc2)c2ccccc2n1`, the activity change, negative = inhibition is 7.51% [at 10 µM].

Consider `Cn1c(CCc2ccccc2)nnc1SCC(N)=O`, for which the Potency entry was “inactive”.

On to `Cc1c(C)c2c(OCC(=O)NCCCO)cc3c(c2oc1=O)CCC(C)(C)O3`, for which the Potency result is “inactive”.

For the compound `CCOc1ccc(CCNC(=O)Nc2ccccc2)cc1OCC`, the Potency result is “inactive”.

In the case of `COc1ccc(Nc2ncnc3sc(C)cc23)cc1`, the Potency entry was “inactive”.

As to `CC1Cc2cc(/C(O)=C3\C(=O)C(=O)N(Cc4cccnc4)C3c3ccccc3F)ccc2O1` (configuration not stated), the Potency result was “inactive”.

With `COc1ccc(-n2c(C)csc2=S)cc1`, the Potency result was “inactive”.

On to `C=C1C(=CC=C2CCC[C@@]3(C)[C@@H]2CC[C@H]3[C@H](C)CCCC(C)C)C[C@@H](O)C[C@@H]1O`, for which the Potency was 12.6 µM (active).

Consider `CNC(=O)C(=O)N/N=C/c1ccccn1`, for which the Potency result is “inactive”.

On to `Cc1cc(C)cc(C(=O)NCCN2CCOCC2)c1`, for which the Potency result is “inactive”.

Consider `Cc1cccc(NC(=O)Nc2nnc(-c3ccccc3)o2)c1`, for which the Potency result was “inactive”.

Turning to `CCOC(=O)c1ccc(NC(=O)c2nc[nH]c2C(=O)N[C@@H](CCCCNC(=O)OC(C)(C)C)C(=O)OC(C)(C)C)cc1`, the Potency is 11.2 µM (active).

With `CN(CCC1CCOCC1)C(=O)CC1C(=O)NCCN1Cc1cccc(F)c1` (configuration not stated), the Potency result is “inactive”.

As for `CCOC(=O)c1cccc(NS(=O)(=O)c2c(C(=O)N3CCCCCC3)c(C)n(C)c2C)c1`, the Potency result was “inactive”.

On to `COc1cc2[nH]c(=S)n(Cc3ccc(F)cc3)c(=O)c2cc1OC`, for which the Potency is 1.78 µM (active).

Consider `Cn1nnc(NC(=S)NC(=O)c2ccccc2)n1`, for which the Potency is 3.55 µM (active).

As to `Cc1cc(Oc2ccccc2)nc(N2CCOCC2)n1`, the Potency result is “inactive”.

As to `O=C(O)c1ccc2c(=O)n3c(nc2c1)/C(=C/c1ccc(OC(F)F)cc1OC(F)F)CC3`, the Potency entry was “inactive”.

For `CC(C)c1ccc(NC(=O)[C@@H](NC(=O)N2CC(=O)Nc3ccccc32)C(C)C)cc1`, the Potency result is “inactive”.

In the case of `CC1(C)CC(=O)c2ccc(O)cc2O1`, the Potency entry was “inactive”.

In the case of `O=S(=O)(Oc1ccccc1C(=S)N1CCOCC1)c1ccc(Cl)cc1`, the Potency entry was “inactive”.

As to `Cc1cc(C)nc(N/N=C/c2ccc([N+](=O)[O-])o2)n1`, the Potency result is “inactive”.

As for `O=C(Nc1cccc(Cl)c1)Nc1nnc(-c2ccccc2)o1`, the Potency result was “inactive”.

Regarding `O=C(NCCOc1cccnc1)c1ccc(OC2CCN(Cc3ccccn3)CC2)cc1`, the Potency entry is “inactive”.

With `Cc1onc(-c2ccccc2)c1C(=O)Nc1ccccc1C#N`, the Potency result was “inactive”.

Consider `CC(=O)N1CCOc2ccc(S(=O)(=O)N3CCN(c4cccc(C(F)(F)F)c4)CC3)cc21`, for which the Potency entry is “inactive”.

For the compound `Cc1ccc(NC(=O)[C@H](Cc2ccccc2)NC(=O)C2CCNCC2)cc1`, the Potency result is “inactive”.

Turning to `O=C(NCCc1ccc(Cl)cc1)C1CCCN1C(=O)NCc1ccccc1` (configuration not stated), the Potency result was “inactive”.

For `COc1cc(/C=N/NC(=S)Nc2cccnc2)cc(OC)c1O`, the Potency is 6.31 µM (active).

Consider `CC(=O)N1N=C(c2ccncc2)OC1(Cc1ccccc1)Cc1ccccc1`, for which the Potency result is “inactive”.

Turning to `CS(=O)(=O)N(CC(=O)N1CCN(Cc2ccccc2)CC1)c1ccc2c(c1)OCCO2`, the Potency entry is “inactive”.

On to `Cc1ccc(CN(CC(=O)NC2CCCCC2)C(=O)c2csnn2)cc1`, for which the Potency entry is “inactive”.

Take `CCn1c2ccccc2c2cc(NC(=S)N3CCOCC3)ccc21`: the Potency was 3.16 µM (active).

As for `C/C(=N\NC(=S)NC(C)C)c1ccc(C(C)(C)C)cc1`, the Potency is 1 µM (active).

On to `CCOC(=O)c1sc(=NC(=O)c2ccc(Br)cc2)n(C)c1C`, for which the Potency entry was “inactive”.

As for `COc1ccccc1/C=C1\SC(=O)N(CCC(=O)N(C)C2CCS(=O)(=O)C2)C1=O` (configuration not stated), the Potency entry was “inactive”.

Regarding `COc1ccc(S(=O)(=O)Nc2ccccc2C(=O)N2CCCC2)cc1C`, the Potency result was “inactive”.

For the compound `COc1ccccc1C(=O)OCC(=O)NCCNC(=O)COC(=O)c1ccccc1OC`, the Potency entry is “inactive”.

With `CN(CC(=O)Nc1ccccc1[N+](=O)[O-])Cc1ccc(Br)cc1`, the Potency result is “inactive”.

As for `O=C(CN1CCc2cc3c(cc2C1)OCCCO3)Nc1ccccc1`, the Potency result is “inactive”.

For the compound `COc1cc(/C=N/Nc2ccc(C)cc2)cc(Br)c1O`, the Potency result was “inactive”.

Consider `Cc1nnc(NC(=O)/C=C/c2ccco2)s1`, for which the Potency result was “inactive”.

On to `COc1cccc(NC(=O)c2ccccc2SC)c1`, for which the Potency entry is “inactive”.

Take `O=C(CNC(=O)c1ccc(Br)o1)Nc1ccccc1`: the Potency result is “inactive”.

Regarding `Cc1ccnc(N2C(=O)c3ccc([N+](=O)[O-])cc3C2=O)c1`, the Potency entry is “inactive”.

Turning to `O=C(N/N=C1\CCSC1)c1cc(Cl)ccc1O`, the Potency is 11.2 µM (active).

`O=C(O)CCn1c(Cc2ccccc2)nc2ccccc21`: the Potency result was “inactive”.

With `O=C(O)c1cc([N+](=O)[O-])c(Nc2cccc3ccccc23)c([N+](=O)[O-])c1`, the Potency result is “inactive”.

On to `CCCCn1c(CN2CCN(CCO)CC2)nc2ccccc21`, for which the Potency result was “inactive”.

On to `Cc1ccccc1-c1ccc(C(=O)O)s1`, for which the activity change, negative = inhibition is -6.92% [at 96.6 µM].

For the compound `O=C(c1c(F)cccc1Cl)N1CCN(c2ccccn2)CC1`, the Potency entry is “inactive”.

Consider `CC(=O)Oc1ccc2c(=O)oc(-c3ccc([N+](=O)[O-])cc3)nc2c1`, for which the Potency entry is “inactive”.

As for `O=c1cc(-c2ccc(O)c(O)c2)oc2cccc(O)c12`, the Potency was 14.1 µM (active).

As for `CCOC(=O)c1ccc(NC(=O)c2nc[nH]c2C(=O)NCc2ccccc2)cc1`, the Potency is 3.55 µM (active).

Take `CSc1ncccc1C(=O)Nc1ccc(C)cn1`: the Potency result is “inactive”.

Take `O=C(Nc1nnc(C2CC2)s1)c1ccccn1`: the Potency is 1.12 µM (active).

Take `CN(C)c1ccc(/C=N/Nc2cc(N3CCOCC3)nc(N3CCOCC3)n2)cc1`: the Potency result is “inactive”.

`O=C(CN(C(=O)c1csnn1)c1ccc(Br)cc1)NC1CCCC1`: the Potency entry was “inactive”.

`O=C(CN1CCC(NC(=O)C2CC2)CC1)Nc1ccccc1[N+](=O)[O-]`: the Potency entry was “inactive”.

Turning to `Fc1ccc(Br)cc1/C=N/n1cnnc1`, the Potency entry is “inactive”.

With `CCOC(=O)c1c(NC(=S)NC(=O)/C=C/c2cccs2)sc(C)c1C`, the Potency is 1.26 µM (active).

As to `COc1cc(SC#N)ccc1N=Cc1c(C)[nH]n(-c2ccc(C)cc2)c1=O`, the Potency was 6.31 µM (active).

Regarding `COc1ccccc1N1CCN(S(=O)(=O)c2ccc(Cl)cc2)CC1`, the Potency result was “inactive”.

Consider `Cc1ccc(SCCSc2ncccn2)cc1`, for which the Potency entry is “inactive”.

Consider `CC(C)(C)C1CCC(=NNC(=O)c2ccc(Br)o2)CC1` (configuration not stated), for which the Potency entry was “inactive”.

Consider `CN(C)c1nc(=Nc2cccc(Cl)c2)ss1`, for which the Potency is 0.398 µM (active).

Take `Cc1cccc(NC(=S)NCc2ccc3[nH]c4c(c3c2)CCCC4)c1`: the Potency was 1.58 µM (active).

Take `COC(=O)c1sc2[nH]c(=S)n(N)c(=O)c2c1C`: the Potency was 7.08 µM (active).

As for `COc1ccccc1NC(=O)C1=C(C)Nc2ncnn2C1c1ccc(C)o1` (configuration not stated), the Potency entry was “inactive”.

For the compound `CC1CC(C)CN(c2ccc(S(=O)(=O)N3CCOCC3)cc2)C1` (configuration not stated), the Potency result is “inactive”.

Consider `O=C(COC(=O)c1ccccc1)Nc1ccccc1Sc1ccccc1`, for which the Potency entry was “inactive”.

Consider `CS(=O)(=O)Nc1cccc(C2=NN(C(=O)c3cccc(F)c3)C(c3cccs3)C2)c1` (configuration not stated), for which the Potency result was “inactive”.

Take `Cc1cccc(NC(=S)N2CCC(O)CC2)c1C`: the Potency result is “inactive”.

Turning to `Cc1nc(S(=O)(=O)c2ccc(Br)cc2)nc2c1CCC2`, the Potency result is “inactive”.

In the case of `C=CCOc1cccc(C2NC(=O)c3ccccc3O2)c1` (configuration not stated), the Potency entry is “inactive”.

Take `Cc1ncoc1C(=O)N1CCCC(C(=O)c2ccc3c4c(cccc24)CC3)C1` (configuration not stated): the Potency entry was “inactive”.

`CCOC(=O)c1c(C)[nH]c(C)c1S(=O)(=O)N(C)CC(=O)Nc1ccccc1C`: the Potency result was “inactive”.

In the case of `CCn1c(=O)c(=O)[nH]c2c(=O)oc3ccc(S(=O)(=O)Nc4ccc(OC)cc4)cc3c21`, the Potency result is “inactive”.

For `COc1ccc(NC(=O)CC(NC(C)c2ccccc2)C(=O)O)cc1` (configuration not stated), the Potency entry was “inactive”.

As for `CCCCCn1c(=O)c(C(=O)OCC)c(Cl)c2ccccc21`, the Potency entry was “inactive”.
